Drawing on PubChem BioAssay (NCI), this text covers growth inhibition for 20 compounds.

The nature of test [1]: NCI Yeast Anticancer Drug Screen. Data for the rad50 strain (AID 155).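 Further: 0% = growth of vehicle-only cultures of the same strain.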 Particulars: S. cerevisiae rad50 strain growth inhibition, hits give high values; at 50.0 µM unless noted. An outline of the steps:
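Yeast carrying a defined DNA repair defect were exposed to test compounds, and growth was compared with vehicle-treated controls to give percent inhibition.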

Test [2] can be described thus: NCI Yeast Anticancer Drug Screen. Data for the mec2-1 strain (AID 157). Particulars: S. cerevisiae mec2-1 strain, hits give high values; at 50.0 µM unless noted. An outline of the steps:
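Using mec2-1 yeast: add compound, measure growth, express inhibition versus vehicle-treated cultures.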

A short description of test [3]: NCI Yeast Anticancer Drug Screen. Data for the sgs1 mgt1 strain (AID 161).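 Further: 0% = growth of cultures given vehicle only.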 The conditions noted are these: S. cerevisiae sgs1 mgt1 strain, hits give high values; at 50.0 µM unless noted. Put shortly: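 Growth of a repair-deficient yeast mutant was monitored after compound treatment and expressed as inhibition relative to vehicle-treated cultures.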
A short description of test [4]: NCI Yeast Anticancer Drug Screen. Data for the cln2 rad14 strain (AID 165).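 Further: 0% = growth equal to vehicle treated cultures.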 The conditions noted are these: S. cerevisiae cln2 rad14 strain, hits give high values; at 50.0 µM unless noted. Put shortly: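 Yeast strain cln2 rad14, bearing defects in cell cycle control and DNA repair, serves as the test system; values reflect growth inhibition compared with vehicle.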

The nature of test [5]: NCI Yeast Anticancer Drug Screen. Data for the bub3 strain (AID 167). The conditions noted are these: S. cerevisiae bub3 mutant strain, hits give high values; at 50.0 µM unless noted. An outline of the steps:
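Compounds were applied to a genetically altered yeast strain carrying a cell-cycle control defect. Growth inhibition was scored against vehicle-treated controls.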

A short description of test [6]: NCI Yeast Anticancer Drug Screen. Data for the mlh1 rad18 strain (AID 175). The conditions noted are these: S. cerevisiae mlh1 rad18 strain growth inhibition, hits give high values; at 50.0 µM unless noted. An outline of the steps: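 Steps: expose repair-defective yeast to compound; measure growth; express inhibition against vehicle-treated controls.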

SMILES strings stand for the structures. The panel holds about 79,000 compounds, 15% with a hit somewhere; the sample as a whole holds those more often. Values without a mark were called inactive. The source made the active and inactive calls. No stated cut-off is given here; in the data, active means growth inhibition above about 70%; inactive means the rest.

For `COC(=O)C(CCSc1ccccc1)C(=O)OC`, the growth inhibition is 0.85% in test [1]; -4.45% in test [2]; 20.1% in test [3]; 12.1% in test [4]; 28.2% in test [5]; -3.1% in test [6].
With `CCC1CSC(NS(=O)(=O)c2ccc(N)cc2)=N1` (stereo not given), the growth inhibition was -18.4% in test [1]; -3.5% in test [2]; -0.7% in test [3]; -39% in test [4]; 2.15% in test [5]; 1.3% in test [6].
Turning to `CC(=O)Nc1c(N)c2ccccc2c2ccccc12`, the growth inhibition in test [1] was -4.2%; in test [2], -13.9%; in test [3], -22.7%; in test [4], 1.75%; in test [5], -4.5%; in test [6] it was -12.2%.
On to `OCC1COCO1` (stereo not given), for which the growth inhibition in test [1] was 0.35%; in test [2], -4.1%; in test [3], -8.75%; in test [4] it was -1.65%; in test [5], -6.5%; in test [6] it was 9.2%.
Take `CCOc1cc(C=O)c2c(ccc3ccc(OC)c(OC)c32)c1OC`: the growth inhibition is 86.5% (active) in test [1]; 90.8% (active) in test [2]; 84.7% (active) in test [3]; 83.5% (active) in test [4]; 82.4% (active) in test [5]; -11.8% in test [6].
In the case of `CC(Oc1ccccc1)C(=O)NC(=S)Nc1cccc2ccccc12` (stereo not given), the growth inhibition was -10.2% in test [1]; -3.5% in test [2]; -3.35% in test [3]; -19.6% in test [4]; 20.9% in test [5]; 4.85% in test [6].
Regarding `CCc1ccccc1NC(=O)C(=O)CC(=O)c1sc(Nc2ccccc2Cl)nc1C`, the growth inhibition in test [1] was 6.25%; in test [2] it was 6.15%; in test [3], 26%; in test [4], -16.6%; in test [5], -2.65%; in test [6] it was 15.1%.
Consider `CCn1nc(C)c2c1C(=O)NC(C)C(=O)N2` (stereo not given), for which the growth inhibition in test [1] is -22.6%; in test [2] it was -33%; in test [3], -13.5%; in test [4], 16.4%; in test [5], -22.9%; in test [6], -22.4%.
For `O=C1C2C(c3ccccc3)NC(c3ccccc3)C1C(c1ccccc1)NC2c1ccccc1` (stereo not given), the growth inhibition in test [1] is -13.4%; in test [2], -8.5%; in test [3], -35.6%; in test [4] it was -18.1%; in test [5] it was -65%; in test [6] it was 0.9%.
For the compound `N#CCNC(=O)Cc1ccccc1`, the growth inhibition in test [1] was 10.2%; in test [2], -10.2%; in test [3], -10.2%; in test [4] it was -12.4%; in test [5] it was -30.3%; in test [6] it was -4.7%.
Regarding `Cc1cn(C2CC(OP(=O)(O)OCC3OC(n4ccc(N)nc4=O)C(O)C3O)C(CO)O2)c(=O)[nH]c1=O` (stereo not given), the growth inhibition in test [1] was 7.55%; in test [2] it was 1.5%; in test [3] it was 8.15%; in test [4], 13.7%; in test [5], -23.6%; in test [6] it was -74.2%.
For the compound `C/C(CC(=O)Nc1cc(C)ccc1C)=N\NC(=O)c1ccncc1`, the growth inhibition in test [1] was 11.8%; in test [2], -0.4%; in test [3], 10.7%; in test [4], 22.7%; in test [5], -0.75%; in test [6], 1.15%.
For `COc1cc(Nc2nc3ccc(C(F)(F)F)cc3nc2C(=O)O)cc(OC)c1OC`, the growth inhibition is 15.8% in test [1]; 20.3% in test [2]; 29.9% in test [3]; 48.7% in test [4]; 24.8% in test [5]; 10.3% in test [6].
As to `CC1Cn2c(Cc3ccccc3)nnc2S1` (stereo not given), the growth inhibition in test [1] is -15.2%; in test [2], 1.25%; in test [3], 5.45%; in test [4], 19.5%; in test [5], -4.6%; in test [6], -4.75%.
Regarding `CC1=N[C@@H](C(=O)NCC(N)=O)Cc2c1[nH]c1ccccc21`, the growth inhibition in test [1] was 11.7%; in test [2], 10.1%; in test [3], 8.65%; in test [4], -7.85%; in test [5], -4.25%; in test [6], 4.4%.
As to `CCS(=O)(=O)C(CCCl)S(=O)(=O)CC`, the growth inhibition in test [1] was 2.45%; in test [2], 0.9%; in test [3], 16.4%; in test [4], 8.55%; in test [5], 17.4%; in test [6] it was 13.9%.
Turning to `COC(=O)C1CCCC1`, the growth inhibition in test [1] was 3.75%; in test [2] it was -44%; in test [3], 16.2%; in test [4], 9.4%; in test [5], -2.8%; in test [6], 22.6%.
`Cc1cc([N+](=O)[O-])ccc1P(=O)(O)O`: the growth inhibition in test [1] was 8.55%; in test [2] it was 7.6%; in test [3], 0%; in test [4], -0.65%; in test [5], -3.8%; in test [6] it was -7.95%.
Consider `c1ccc2nc(CCC3CCCCN3)ccc2c1` (stereo not given), for which the growth inhibition was 7.2% in test [1]; 7.5% in test [2]; -9.7% in test [3]; -14.2% in test [4]; -2.1% in test [5]; 17.1% in test [6].
As to `O=c1[nH]c2cccc([N+](=O)[O-])c2c2ccccc12`, the growth inhibition in test [1] is 5.85%; in test [2] it was 26.6%; in test [3], 14.1%; in test [4], 23%; in test [5], -6.35%; in test [6], 11.2%.
